The nature of assay [1]: AP1 Signaling Pathway (AID 357; active means well fitted curve in either direction with a large enough effect, not every such curve was filed as active; further: on the % scale 0 is the no-effect control and ±100 the full control effect). A digest of the protocol:
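AP-1-bla ME-180 cells with beta-lactamase reporter under AP-1 response element, stimulated with EC50 EGF; compounds titrated, 5 hours at 37 degrees Celsius. CCF4 read at 460/530 nm ratio; positive and negative modulators judged by AC50.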

The target of assay [2] is Cytochrome P450 1A2 (Homo sapiens) (UniProt P05177). As to the kind of experiment: p450-cyp1a2 (AID 410; calls by dose curve; further: potency means the concentration at half of the fitted maximal effect;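 on activity change, negative = inhibition: -100% = full effect of reference inhibitor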). A digest of the protocol: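 20nM CYP1A2 with 100uM Luciferin-ME (at Km) in 100mM KPO4; compound preincubated 10 min, NADPH regeneration added, 60 min at room temperature. Luciferin quantified by luminescence after detection reagent; normalized to 57 uM furafylline.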

Assay [3] can be described thus: Stat Signaling Pathway (AID 446; active means well fitted curve in either direction with a large enough effect, not every such curve was filed as active;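 further: ME-180 cervical cancer cells given 40 pM IL-6 alongside compound; SIE-controlled beta-lactamase reporter measured as 460/530 nm FRET emission ratio; on the % scale 0 is the no-effect control and ±100 the full control effect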). In short, it runs like this: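 Reporter line: ME-180 cervical carcinoma, SIE-beta-lactamase. Treatment: compound with 40 pM IL-6, 5 hrs, 37 C, in low-serum OPTI-MEM with 10 mM HEPES pH 7.3. Detection: 460/530 nm fluorescence.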
The target in assay [4] is Glucocorticoid receptor (Homo sapiens) (UniProt P04150). In words: GR-GFP Redistribution (AID 450;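 active means compounds whose dose series gives a full or clear partial fitted curve of increased nuclear translocation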; further: potency means the concentration at half of the fitted maximal effect). The settings on record: U2OS GR-GFP nuclear translocation, laser cytometry, 2 h.
The target is the same in assay [5]. In words: GR-EFC Redistribution (AID 451; calls by dose curve; further: potency means the concentration at half of the fitted maximal effect). The settings on record: CHO-K1 GR-EFC translocation, beta-gal luminescence, 2 h. A digest of the protocol: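 CHO-K1 cells stably expressing nuclear-localized β-gal enzyme acceptor and GR fused C-terminally to the enzyme donor fragment; ligand-driven nuclear translocation restores β-gal by complementation. Compounds titrated up to 46 uM final, 2 h at 37 °C; luminescence read.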

Assay [6] addresses Mitogen-activated protein kinase 10 (Mus musculus) (UniProt Q61831). As to the kind of experiment: JNK3 AlphaScreen Assay (AID 530; active means well fitted curve in either direction with a large enough effect, not every such curve was filed as active;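 further: kinase came from lysate of stimulated human HepG2 cells; signal reports phosphorylation of biotinylated GST-cJun 1-79 at Ser73 with 10 µM ATP; on the % scale 0 is the no-effect control and ±100 the full control effect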). In short, it runs like this: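 Inhibitors reduce antibody binding to phosphorylated biotin-cJun, lowering AlphaScreen luminescence. Lysates from HepG2 cells pre-activated by IL-1beta plus TNF-alpha supplied JNK3; compounds were titrated.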
Assay [7] addresses 3',5'-cyclic-AMP phosphodiesterase 4B (Homo sapiens) (UniProt Q07343). As to the kind of experiment: qHTS Assay for Inhibitors of PDE-IV (AID 607; active means well fitted activation curve with a large enough effect in the main read-out, with a control signal flat, not every such curve was filed as active; further: % of control where 0% means no effect). A digest of the protocol:
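Cell-based read-out of cAMP via a modified cyclic nucleotide-gated channel and membrane potential dye (535/590 nm) in HEK293 cells expressing PDE4 endogenously. Compounds tested up to 22.9 uM final; 100 uM RO 20-1724 reference.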
In general terms: In qHTS, concentration-response curves come from the screen itself.

A short description of assay [8]: qHTS Assay for Lipid Storage Modulators (AID 1519; calls by dose curve). The settings on record: Drosophila S3 cells, BODIPY lipid droplet/cell ratio, laser cytometry, cells loaded with oleic acid. A digest of the protocol: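 Cells seeded at 5,000 per well were treated with compounds over a concentration series and loaded with oleic acid (400 uM, as added). Lipid droplet fluorescence (488 nm excitation, 500-530 nm channel) was read by laser-scanning cytometry and normalized to 20 uM Triacsin C.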

Assay [9] is described as follows: NFAT Signaling Pathway (AID 444; active means well fitted curve in either direction with a large enough effect, not every such curve was filed as active;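 further: carbachol stimulus at about its EC50 of 1 µM final; on the % scale 0 is the no-effect control and ±100 the full control effect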). The following applies: Jurkat NFAT-bla M1, carbachol, beta-lactamase ratio, 5 h; at 17.2 µM (top of the series) unless noted. In short, it runs like this:
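Jurkat cells carrying an NFAT-driven β-lactamase reporter and co-transfected muscarinic M1 receptor were treated with compound plus carbachol (1 uM final, an EC50 level) for 5 h at 37 °C. CCF4 loading followed for 1 h at RT; 460/530 nm ratio gave %activity.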

Assay [10] deals with Ubiquitin carboxyl-terminal hydrolase 1 (Homo sapiens) (UniProt O94782). In words: Inhibitors of USP1/UAF1: Pilot qHTS (AID 504865).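 Further: rhodamine fluorescence freed from ubiquitin-rhodamine substrate followed over time; top concentration of the series differs between compounds; on the % scale 0 is the no-effect control and ±100 the full control effect; nearly all actives have a fitted effect of over 35% in size.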 In short, it runs like this:
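Deubiquitinase activity followed as kinetic rhodamine fluorescence release from 150 nM Ub-Rho. 1 nM USP1/UAF1 with compound, after 15 min room-temperature preincubation, in HEPES pH 7.8 buffer containing TCEP, EDTA, BSA and Tween-20.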

In assay [11] the target is ATP-dependent 6-phosphofructokinase (Trypanosoma brucei brucei) (UniProt O15648). As to the kind of experiment: qHTS Assay to Find Inhibitors of T. brucei phosphofructokinase: hit validation (AID 492961). In short, it runs like this: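 Percent activity derived from corrected luminescence, normalized between 0x and 1x enzyme controls, then fitted to concentration-response curves. Conditions: 1.25 nM PFK, 0.1 mM ATP, 0.5 mM F6P, 45 min RT.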

In assay [12] the target is Luciferin 4-monooxygenase (Photinus pyralis) (UniProt P08659). As to the kind of experiment: Biochemical firefly luciferase enzyme assay for NPC (AID 624030).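 Further: purified P. pyralis luciferase at 10 nM with luciferin and ATP substrate; 0% = DMSO and -100% = full luciferase inhibition by PTC124 control; nearly all actives have a fitted effect of over 70% in size.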 In short, it runs like this:
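Counter-screen for direct inhibition of the luciferase enzyme by approved-drug library compounds, run at 10 nM enzyme in 50 mM Tris acetate (final). Luminescence was read within 5 min of enzyme-buffer addition and normalized to PTC124 versus DMSO (0%).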

Assay [13] can be described thus: qHTS profiling for inhibitors of Plasmodium falciparum proliferation (AID 504749).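 Further: 0% = DMSO vehicle and full inhibition = artemisinin control; nearly all actives have a fitted effect of over 60% in size.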 The following applies: P. falciparum in erythrocytes, SYBR Green DNA, 72 h. In short, it runs like this: (§1)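 Parasite proliferation within erythrocytes, 72 h exposure. Endpoint: SYBR Green I fluorescence after overnight lysis at room temperature. Controls: 0.29 uM artemisinin, DMSO.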

A further assay has as its system C2A. The description is as above. The settings on record: P. falciparum in erythrocytes, SYBR Green DNA, 72 h; series mostly up to 12.8 µM. In short, it runs like this: as §1
Another assay relates to CP191. The description is as above. The settings on record: P. falciparum in erythrocytes, SYBR Green DNA, 72 h; series mostly up to 12.8 µM. A digest of the protocol: as §1
The test system of another assay is CP238. Described as above. The following applies: P. falciparum in erythrocytes, SYBR Green DNA, 72 h; series mostly up to 12.8 µM. In short, it runs like this: as §1
In another assay the test system is CP256. The assay is described as above. The settings on record: P. falciparum in erythrocytes, SYBR Green DNA, 72 h; series mostly up to 12.8 µM. In short, it runs like this:
as §1

The test system of the next assay is FAB9. The assay is described as above. The settings on record: P. falciparum in erythrocytes, SYBR Green DNA, 72 h; series mostly up to 12.8 µM. A digest of the protocol:
as §1

The next assay relates to JCK. The assay is described as above. The settings on record: P. falciparum in erythrocytes, SYBR Green DNA, 72 h; series mostly up to 12.8 µM. In short, it runs like this:
as §1

Another assay concerns SC27B. Described as above. The settings on record: P. falciparum in erythrocytes, SYBR Green DNA, 72 h; series mostly up to 12.8 µM. In short, it runs like this:
as §1

Where [14] appears, read: measured here: cell count channel max response.
The mark [15] stands for this setting: measured here: lipid channel max response.

Results on six compounds are retold here after PubChem BioAssay (NCATS).

The structures appear in SMILES notation. Results filed as inconclusive are left out. Activity calls are given as the source filed them. Unless noted, the call rests on the fitted dose curve; in most records, active means well fitted curve in the direction sought with a large enough effect; inconclusive means small, poorly fitted or top-dose-only effect, or another doubt; inactive means no such curve, though single readings can be large; an effect the other way counts as inactive or inconclusive.

3',5'-cyclic-AMP phosphodiesterase 4B (Homo sapiens), sequence (Q07343 whole entry, looked up): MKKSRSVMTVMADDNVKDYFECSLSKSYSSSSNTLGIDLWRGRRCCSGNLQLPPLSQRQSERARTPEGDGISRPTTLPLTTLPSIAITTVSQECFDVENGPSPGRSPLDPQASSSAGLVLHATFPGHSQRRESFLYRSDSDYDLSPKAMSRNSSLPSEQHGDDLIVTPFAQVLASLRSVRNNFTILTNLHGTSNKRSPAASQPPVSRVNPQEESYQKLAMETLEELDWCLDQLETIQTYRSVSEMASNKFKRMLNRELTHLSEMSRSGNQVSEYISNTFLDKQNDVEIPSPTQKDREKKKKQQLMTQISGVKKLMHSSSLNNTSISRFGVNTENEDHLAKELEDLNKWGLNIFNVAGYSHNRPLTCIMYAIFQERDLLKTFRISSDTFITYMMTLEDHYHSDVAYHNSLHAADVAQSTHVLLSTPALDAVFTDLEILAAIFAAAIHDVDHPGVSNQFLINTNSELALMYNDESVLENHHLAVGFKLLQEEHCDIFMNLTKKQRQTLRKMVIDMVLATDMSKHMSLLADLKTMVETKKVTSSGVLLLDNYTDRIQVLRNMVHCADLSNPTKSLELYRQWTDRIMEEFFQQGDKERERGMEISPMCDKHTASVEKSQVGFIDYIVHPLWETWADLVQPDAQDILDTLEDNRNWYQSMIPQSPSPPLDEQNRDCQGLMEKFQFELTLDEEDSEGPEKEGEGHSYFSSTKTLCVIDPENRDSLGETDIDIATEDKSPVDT
Ubiquitin carboxyl-terminal hydrolase 1 (Homo sapiens), sequence (O94782 whole entry, looked up): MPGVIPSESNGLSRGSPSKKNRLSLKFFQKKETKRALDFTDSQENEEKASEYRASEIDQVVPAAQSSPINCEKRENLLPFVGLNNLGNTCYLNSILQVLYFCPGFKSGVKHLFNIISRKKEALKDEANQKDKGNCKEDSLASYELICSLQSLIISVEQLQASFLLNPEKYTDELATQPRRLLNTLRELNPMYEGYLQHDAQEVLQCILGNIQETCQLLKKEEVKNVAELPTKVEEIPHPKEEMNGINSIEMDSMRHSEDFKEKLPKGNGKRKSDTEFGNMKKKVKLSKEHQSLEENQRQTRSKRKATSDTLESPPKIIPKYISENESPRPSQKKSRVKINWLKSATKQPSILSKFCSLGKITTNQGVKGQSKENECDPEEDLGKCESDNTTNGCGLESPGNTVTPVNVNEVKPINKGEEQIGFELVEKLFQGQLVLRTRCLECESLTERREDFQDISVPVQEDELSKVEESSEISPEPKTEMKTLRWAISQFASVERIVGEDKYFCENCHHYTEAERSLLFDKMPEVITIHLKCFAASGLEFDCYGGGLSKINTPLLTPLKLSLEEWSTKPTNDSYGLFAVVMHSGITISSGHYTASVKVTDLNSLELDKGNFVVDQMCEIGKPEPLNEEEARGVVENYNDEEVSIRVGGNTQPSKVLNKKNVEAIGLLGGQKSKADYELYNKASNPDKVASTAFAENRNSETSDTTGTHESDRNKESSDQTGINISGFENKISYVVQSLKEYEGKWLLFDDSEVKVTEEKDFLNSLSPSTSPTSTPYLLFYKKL
Glucocorticoid receptor (Homo sapiens), sequence (P04150 whole entry, looked up, the tested form may be a part): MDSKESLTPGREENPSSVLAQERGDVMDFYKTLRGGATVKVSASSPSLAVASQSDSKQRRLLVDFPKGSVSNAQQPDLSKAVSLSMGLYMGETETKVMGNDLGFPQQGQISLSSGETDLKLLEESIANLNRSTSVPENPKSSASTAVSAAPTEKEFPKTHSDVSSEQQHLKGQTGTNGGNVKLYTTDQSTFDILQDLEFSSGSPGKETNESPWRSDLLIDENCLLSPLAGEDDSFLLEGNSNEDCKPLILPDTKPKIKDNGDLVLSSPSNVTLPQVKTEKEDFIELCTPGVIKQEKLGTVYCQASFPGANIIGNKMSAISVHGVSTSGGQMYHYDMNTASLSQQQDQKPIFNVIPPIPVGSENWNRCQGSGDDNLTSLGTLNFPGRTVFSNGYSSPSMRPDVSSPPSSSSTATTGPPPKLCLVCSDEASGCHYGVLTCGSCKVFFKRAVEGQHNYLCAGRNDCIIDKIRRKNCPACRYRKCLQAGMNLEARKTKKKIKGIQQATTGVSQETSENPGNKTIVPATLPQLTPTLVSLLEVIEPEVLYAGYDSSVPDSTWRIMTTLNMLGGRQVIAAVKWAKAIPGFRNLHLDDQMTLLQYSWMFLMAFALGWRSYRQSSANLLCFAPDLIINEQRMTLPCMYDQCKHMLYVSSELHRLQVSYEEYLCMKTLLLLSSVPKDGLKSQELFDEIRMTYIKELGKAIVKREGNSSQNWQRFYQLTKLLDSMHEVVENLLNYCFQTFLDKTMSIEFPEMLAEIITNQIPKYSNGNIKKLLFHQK
Cytochrome P450 1A2 (Homo sapiens), sequence (P05177 whole entry, looked up): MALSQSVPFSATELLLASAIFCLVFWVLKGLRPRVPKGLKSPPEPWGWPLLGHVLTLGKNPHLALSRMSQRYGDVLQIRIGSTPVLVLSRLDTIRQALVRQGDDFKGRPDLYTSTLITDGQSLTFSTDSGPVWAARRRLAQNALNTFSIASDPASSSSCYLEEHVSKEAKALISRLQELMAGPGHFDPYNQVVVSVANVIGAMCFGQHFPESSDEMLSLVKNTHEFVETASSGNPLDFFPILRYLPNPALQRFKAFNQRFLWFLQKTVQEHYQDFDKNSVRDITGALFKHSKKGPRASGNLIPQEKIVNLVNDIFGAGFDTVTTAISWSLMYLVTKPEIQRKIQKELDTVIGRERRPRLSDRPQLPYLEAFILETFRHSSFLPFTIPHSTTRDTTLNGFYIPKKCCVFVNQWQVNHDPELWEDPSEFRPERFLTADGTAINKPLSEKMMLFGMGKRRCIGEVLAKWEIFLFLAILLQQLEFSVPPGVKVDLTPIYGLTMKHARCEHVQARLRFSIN
Luciferin 4-monooxygenase (Photinus pyralis), sequence (P08659 whole entry, looked up): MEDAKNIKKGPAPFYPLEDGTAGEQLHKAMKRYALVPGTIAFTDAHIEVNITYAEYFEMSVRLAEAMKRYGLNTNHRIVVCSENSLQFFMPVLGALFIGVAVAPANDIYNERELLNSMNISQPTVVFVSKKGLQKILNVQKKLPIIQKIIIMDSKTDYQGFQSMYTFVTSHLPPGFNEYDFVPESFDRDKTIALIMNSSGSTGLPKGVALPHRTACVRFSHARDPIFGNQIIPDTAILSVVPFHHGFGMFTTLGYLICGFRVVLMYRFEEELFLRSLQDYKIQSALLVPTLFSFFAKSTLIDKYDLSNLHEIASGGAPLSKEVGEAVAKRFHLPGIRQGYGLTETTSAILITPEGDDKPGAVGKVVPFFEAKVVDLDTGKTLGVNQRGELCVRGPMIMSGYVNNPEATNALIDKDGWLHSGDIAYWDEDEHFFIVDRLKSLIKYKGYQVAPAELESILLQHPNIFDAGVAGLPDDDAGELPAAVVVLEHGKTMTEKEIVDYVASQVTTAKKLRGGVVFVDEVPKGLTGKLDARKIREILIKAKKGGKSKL
ATP-dependent 6-phosphofructokinase (Trypanosoma brucei brucei), sequence (O15648 whole entry, looked up): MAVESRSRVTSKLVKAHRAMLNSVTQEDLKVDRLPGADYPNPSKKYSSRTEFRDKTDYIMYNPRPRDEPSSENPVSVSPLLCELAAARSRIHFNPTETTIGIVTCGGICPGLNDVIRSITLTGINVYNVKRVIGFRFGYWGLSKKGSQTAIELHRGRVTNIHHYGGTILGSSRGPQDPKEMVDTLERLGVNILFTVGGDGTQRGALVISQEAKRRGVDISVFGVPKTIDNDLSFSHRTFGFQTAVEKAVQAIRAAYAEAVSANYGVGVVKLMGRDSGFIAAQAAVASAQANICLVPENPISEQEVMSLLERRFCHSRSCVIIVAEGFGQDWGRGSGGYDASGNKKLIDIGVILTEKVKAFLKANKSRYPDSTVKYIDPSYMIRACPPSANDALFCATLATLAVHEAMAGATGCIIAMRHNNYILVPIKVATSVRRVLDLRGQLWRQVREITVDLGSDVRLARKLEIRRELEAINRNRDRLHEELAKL

Regarding `c1ccc2c3c([nH]c2c1)[C@@H]1[C@H]2CC[C@H]([C@H]4CCCN[C@H]42)N1CC3`, the compound was called inactive in [1], in assay [3] and in assay [7]. Moreover, the Potency in assay [2] was 15.8 µM (active); in [4] it was > 20.6 µM (inactive); in assay [5], > 20.6 µM (inactive). Moreover, the Potency entry in assay [6] is “inactive”. Besides, the activity change, negative = inhibition in [8] (at 25.7 µM (top of the series)) is -1.37% (inactive). In addition, the max response is 0.348% in assay [8] (setting [14]) and -3.2% in assay [8] (setting [15]).

In the case of `CC(C)(CS)C(=O)N1CCC[C@H]1C(=O)O`, the compound was classed as inactive in assay [1] and in assay [7]. The Potency result in assay [2], in [6] and in assay [10] was “inactive” in each case. In addition, the activity change, negative = inhibition was -3.44% (inactive) in [9] and 1% (inactive) in assay [8] (at 25.7 µM (top of the series)). In addition, the Potency in [4] and in assay [5] was > 20.6 µM (inactive) throughout. The max response in assay [8] (setting [14]) is 2.97%; in [8] (setting [15]), 4.64%.

For the compound `COc1ccc(CNc2ncncc2-c2ccccc2CN(C)C)c(OC)c1`, the call in [1], in assay [3] and in assay [7] was inactive. Besides, the Potency in assay [2] was 15.8 µM (active); in assay [4], > 46 µM (inactive); in [5], > 46 µM (inactive). Besides, the Potency result in [6] and in assay [10] was “inactive” each time. The activity change, negative = inhibition in assay [8] (at 57.5 µM (top of the series)) is 6.9% (inactive). Also, the max response was determined as 9.69% in [8] (setting [14]) and 19.6% in [8] (setting [15]).

Take `CC(C)CC(=O)N[C@H](C(=O)N[C@H](C(=O)N[C@@H](CC(C)C)[C@H](O)CC(=O)N[C@@H](C)C(=O)N[C@@H](CC(C)C)[C@H](O)CC(=O)O)C(C)C)C(C)C`: the outcome in assay [1] and in assay [7] was inactive. The Potency result in [2], in assay [6] and in [10] was “inactive” throughout. For the same compound, the activity change, negative = inhibition in assay [9] was -1.98% (inactive); in [8] (at 25.7 µM (top of the series)), 1.03% (inactive). Also, the figures for the max response in assay [8] (setting [14]) and in [8] (setting [15]) were 20.1% and 8.75%, respectively.

Regarding `CN(C)CCOC(=O)[C@@H](c1ccccc1)C1(O)CCCC1`, the call in assay [1], in [3], in [7] and in assay [11] was inactive. The Potency result (in assay [2]; in assay [6]; in [10]; in [12]; in the assay on C2A; in the assay with CP191) was “inactive” each time. Also, the Potency entry in the assay with CP238, with CP256, in the assay with FAB9, in the assay with JCK and with SC27B was “inactive” throughout. In addition, the Potency in assay [5] is > 20.6 µM (inactive). The activity change, negative = inhibition in [8] (at 25.7 µM (top of the series)) was -1.19% (inactive). Further, the max response in assay [8] (setting [14]) was determined as 2.88%; in assay [8] (setting [15]), 1.92%. The activity, negative = inhibition in [13] (at 28.7 µM (top of the series), parasite line A) is 22.6% (inactive); in assay [13] (at 28.7 µM (top of the series), parasite line B), 8.77% (inactive).

With `CCOC(=O)O[C@]1(C(=O)COC(=O)CC)CC[C@@H]2[C@@H]3CCC4=CC(=O)C=C[C@@]4(C)[C@H]3[C@H](O)C[C@]21C`, the result in [1], in assay [3], in [7] and in assay [11] was inactive. In addition, the Potency entry (in assay [2]; in assay [6]; in [10]; in [12]; in the assay with C2A; with CP191) was “inactive” in each case. Further, the Potency entry with CP238, in the assay on CP256, with FAB9, in the assay on JCK and in the assay on SC27B was “inactive” each time. The Potency in assay [4] is 0.00356 µM (active). The activity change, negative = inhibition in assay [8] (at 25.7 µM (top of the series)) is -3.74% (inactive). For the same compound, the figures for the max response in assay [8] (setting [14]) and in assay [8] (setting [15]) were -6.91% and -11.8%, respectively. For the same compound, the activity, negative = inhibition in [13] (at 12.8 µM (top of the series), parasite line A) is 4.34% (inactive); in assay [13] (at 12.8 µM (top of the series), parasite line B), 0.379% (inactive).
